ELG1 genotox: induces genotoxicity in HEK293T cells with luciferase-tagged ELG1 | HEK293T ELG1-luciferase reporter, luminescence, 16 h | Potency, µM (series often up to 46 µM), for the others: top-dose activity change, positive = activation, hits mostly activators | hit rate 1.3% among 330,000; further: % of control where 0% means no effect; nearly all actives have a fitted effect of over 60% in size
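Genotoxicity was scored as increased ELG1-luciferase reporter signal, measured by ONE-Glo luminescence (30 min, room temperature). Compound or vehicle exposure of the HEK293T reporter cells lasted 16 hr at 37°C.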
Rab9 promoter act: activates the Rab9 promoter. Huh7 Rab9 promoter-luciferase reporter, luminescence, 24 h. Potency, µM (series often up to 9.22 µM), for the others: top-dose activation, negative = inhibition, actives largely listed as activators. hit rate 2.8% among 320,000. AID 485297; further: % of control where 0% means no effect; nearly all actives have a fitted effect of over 60% in size
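Cell-based reporter: Huh7 stable for Rab9 promoter-driven luciferase, plated in reduced-serum medium with 10% FBS at 1500 cells/well, compound-treated 24 h at 37 °C, luminescence read after 10 min reagent.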
FLuc modulator: counter-screen for miR-21 project: firefly luciferase inhibitors or activators | P08659 | purified FLuc, Km substrates, luminescence inhibition | Potency, µM (series often up to 57.5 µM), for inactives: at the highest dose activity change, negative = inhibition, actives largely listed as inhibitors | hit rate 6.9% among 360,000 | AID 588342;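 further: plate controls were vehicle for no effect and reference inhibitor for full effect; nearly all actives have a fitted effect of over 55% in size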
Target sequence (P08659 whole entry, looked up): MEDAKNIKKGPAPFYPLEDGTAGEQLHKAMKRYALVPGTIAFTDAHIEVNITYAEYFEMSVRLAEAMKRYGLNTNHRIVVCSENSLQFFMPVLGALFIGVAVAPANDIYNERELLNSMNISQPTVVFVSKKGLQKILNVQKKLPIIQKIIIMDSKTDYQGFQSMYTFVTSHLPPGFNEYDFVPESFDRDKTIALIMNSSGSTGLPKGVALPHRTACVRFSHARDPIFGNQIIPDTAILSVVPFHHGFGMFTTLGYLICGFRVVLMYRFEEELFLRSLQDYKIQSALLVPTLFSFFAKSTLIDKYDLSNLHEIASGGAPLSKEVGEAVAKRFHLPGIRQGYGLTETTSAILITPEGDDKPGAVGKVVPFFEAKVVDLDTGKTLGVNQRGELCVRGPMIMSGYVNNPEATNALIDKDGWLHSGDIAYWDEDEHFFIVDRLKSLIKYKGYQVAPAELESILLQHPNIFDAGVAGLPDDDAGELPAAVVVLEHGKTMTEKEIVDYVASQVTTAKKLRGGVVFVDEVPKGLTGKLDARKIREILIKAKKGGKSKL
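Purified P. pyralis luciferase (10nM final) with 10uM D-luciferin and 10uM ATP (Km levels) in 50mM Tris acetate pH 7.5, 10mM Mg acetate, 0.01% Tween-20, 0.05% BSA; qHTS 6-point titration, ~60 µM downward; luminescence read.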
SMN2 splice up: SMN2 splice variant enhancement | HEK293 SMN2-luciferase splicing reporter, luminescence, 30-36 h | Potency, µM (titrated, usually from 46.1 µM), for inactives: at the top dose activity change, positive = activation, usual class: activators | hit rate 2.8% among 210,000; further: % of control where 0% means no effect; nearly all actives have a fitted effect of over 55% in size
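qHTS luciferase splicing reporter: luminescence rises when SMN2 exon 7 is included in transfected HEK293 cells. Compound exposure lasted 30-36 h at 37C, with 4.5 mM final sodium butyrate as control, followed by a ONE-Glo read.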
NPC1 promoter act: NPC1 promoter activation; Huh7 NPC1 promoter luciferase reporter, 24 h; Potency, µM (series often up to 9.22 µM), inactives show at the top dose activation, actives largely listed as activators; hit rate 2.4% among 320,000; further: % of control where 0% means no effect; nearly all actives have a fitted effect of over 60% in size
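In 1536-well qHTS, Huh7 cells harboring an NPC1 promoter–luciferase construct received compound for 24 h; activation was quantified by luminescence following luciferase reagent addition.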
* marks the source's active call; other numbers are inactive results. A selection: hits, their analogues and other compounds. The true share with any hit is near 7.4%. The call rests on the fitted dose curve; in most records, active means well fitted curve in the direction sought with a large enough effect; inconclusive means small, poorly fitted or top-dose-only effect, or another doubt; inactive means no such curve, though single readings can be large; an effect the other way counts as inactive or inconclusive. Potency means the concentration at half of the fitted maximal effect.

For Cc1ccc(Nc2nc(-c3cccnc3)nc3ccccc23)cc1 the results were ELG1 genotox -12%, Rab9 promoter act -12%, FLuc modulator -4% and NPC1 promoter act -20%.
For Cc1cc(C)c(C#N)c(SCc2ccccc2[N+](=O)[O-])n1 the results were ELG1 genotox 1%, Rab9 promoter act 0%, FLuc modulator -13%, SMN2 splice up -22% and NPC1 promoter act -1%.
`COc1ccc(C(=O)NCCn2ccc3ccccc32)c(OC)c1` gave ELG1 genotox inconclusive, Rab9 promoter act inconclusive, FLuc modulator 21µM*, SMN2 splice up 29% and NPC1 promoter act inconclusive.
`O=C1C(C=NCc2ccco2)=C(O)c2ccccc21` gave ELG1 genotox 5.2µM*, Rab9 promoter act 28%, FLuc modulator 6.7µM*, SMN2 splice up inconclusive and NPC1 promoter act 21%.
Screening CCOc1ccc(C(=O)NCC(=O)N2CCCCCCC2)cc1 returned ELG1 genotox -1%, Rab9 promoter act 0%, FLuc modulator -3% and NPC1 promoter act -1%.
For Cc1cc(Cl)cc2sc(NC(=O)c3ccco3)nc12 the results were ELG1 genotox 2.9µM*, Rab9 promoter act 2.2µM*, FLuc modulator 9.5µM* and NPC1 promoter act inconclusive.
Screening CCc1ccc(NCc2cc3cc4c(cc3n(CC(=O)Nc3cccc(OC)c3)c2=O)OCO4)cc1 returned FLuc modulator -9%.
Screening Cc1ccccc1-n1c(SCc2csc(Nc3ccccc3)n2)nnc1-c1cccnc1 returned ELG1 genotox -8%, Rab9 promoter act -1%, FLuc modulator inconclusive, SMN2 splice up -13% and NPC1 promoter act 0%.
Cc1ccc2nc(Nc3nc(=O)c4ccccc4n3C)nc(C)c2c1 was read as ELG1 genotox -4%, Rab9 promoter act 11%, FLuc modulator 2.1µM*, SMN2 splice up 5% and NPC1 promoter act 10%.
For N/C(Cc1cccs1)=N\OC(=O)COc1ccc(Cl)cc1Cl the results were ELG1 genotox 16µM*, Rab9 promoter act 23%, FLuc modulator 15µM*, SMN2 splice up 41% and NPC1 promoter act 28%.
`CCN(CCCNC(=O)CN1N=C(c2ccccc2)CCC1=O)c1ccccc1` gave FLuc modulator 1%.
For CCc1ccc2[nH]c(C(=O)Nc3ccc4c(c3)OCO4)cc2c1 the results were ELG1 genotox 14%, Rab9 promoter act 26%, FLuc modulator 2.7µM* and NPC1 promoter act inconclusive.
`O=S(=O)(c1ccccc1)c1nc(-c2cccs2)oc1SCc1ccccc1F` gave FLuc modulator -1% and SMN2 splice up 10%.
For COc1cccc(/C=N/NC(=S)Nc2cccc(C(=O)O)c2)c1 the results were ELG1 genotox 1%, Rab9 promoter act 3.2µM*, FLuc modulator 1.7µM*, SMN2 splice up 14µM* and NPC1 promoter act 2µM*.
Cc1nc2nc(-c3ccc(Cl)cc3)[nH]n2c(=O)c1C was read as ELG1 genotox inconclusive, Rab9 promoter act 2.2µM*, FLuc modulator 6µM*, SMN2 splice up inconclusive and NPC1 promoter act 2.5µM*.
CC1CCC/C(=C(\C#N)c2nc(-c3cc4ccccc4oc3=O)cs2)C1 (configuration not stated) was read as ELG1 genotox inconclusive, Rab9 promoter act 1.8µM*, FLuc modulator 1.7µM*, SMN2 splice up -12% and NPC1 promoter act 2.5µM*.
Cc1cc2nc(-c3cccc(NC(=O)c4ccc(Br)o4)c3)oc2cc1C was read as ELG1 genotox 18%, Rab9 promoter act 3%, FLuc modulator 17µM*, SMN2 splice up -4% and NPC1 promoter act -4%.
COc1ccc(C(=O)CNc2ccccc2Br)cc1 was read as ELG1 genotox inconclusive, Rab9 promoter act inconclusive, FLuc modulator 7.6µM* and NPC1 promoter act inconclusive.
`COC(=O)c1ccc(N2CCC(C)CC2)c(N)c1` gave ELG1 genotox 18µM*, Rab9 promoter act inconclusive, FLuc modulator 12µM*, SMN2 splice up 7% and NPC1 promoter act inconclusive.
O=S(=O)(c1cc(Br)c(Br)s1)N1CCN(c2ccccc2)CC1 was read as FLuc modulator -2%.
Screening O=C(CNC(=O)c1cccs1)c1ccc(F)cc1 returned ELG1 genotox inconclusive, Rab9 promoter act 0.56µM*, FLuc modulator 4.8µM*, SMN2 splice up 6.3µM* and NPC1 promoter act 0.5µM*.
For CN(/N=C/C=C/c1ccccc1)c1cc(=O)n(C)c(=O)[nH]1 the results were ELG1 genotox -3%, Rab9 promoter act 16%, FLuc modulator -19%, SMN2 splice up 10% and NPC1 promoter act 11%.
Screening COc1ccc(NC(=O)Cc2c(F)cccc2Cl)cc1 returned ELG1 genotox inconclusive, Rab9 promoter act 22%, FLuc modulator inconclusive, SMN2 splice up inconclusive and NPC1 promoter act 20%.
For CN(C)c1ccc(CNS(=O)(=O)c2ccc(-c3cc(C(F)(F)F)on3)s2)cc1 the results were FLuc modulator -2%.
Cc1ccc(S(=O)(=O)N2CCOCC2)cc1C(=O)OCC(=O)c1ccc(Br)cc1 was read as ELG1 genotox -3%, Rab9 promoter act -4%, FLuc modulator 3.8µM* and NPC1 promoter act 0%.
For CC(C)Cc1csc(NC(=O)c2ccc(Cl)cc2)c1C(=O)O the results were ELG1 genotox 0%, Rab9 promoter act 0%, FLuc modulator inconclusive, SMN2 splice up 20µM* and NPC1 promoter act 11%.
For CCCn1c(C)cc(C(=O)COC(=O)c2ccc[nH]c2=O)c1C the results were ELG1 genotox inconclusive, Rab9 promoter act 1.3µM*, FLuc modulator 2.7µM* and NPC1 promoter act inconclusive.
For CCCOc1ccc(NC(=O)CC2C(=O)N(c3ccc(OC)cc3)C(=O)N2CCc2ccncc2)cc1 (configuration not stated) the results were FLuc modulator -10%.
Screening Cc1ccc2c(c1)c(N=Nc1cccc(C(=O)O)c1)c(O)n2C returned ELG1 genotox 6%, Rab9 promoter act -1%, FLuc modulator 15µM* and NPC1 promoter act 17%.
For CN(C)C(=O)CSc1nnc2sc3ccccc3n12 the results were ELG1 genotox 6%, Rab9 promoter act 6%, FLuc modulator -19%, SMN2 splice up 17% and NPC1 promoter act 2%.
`COc1ccc(CNC(=O)c2ccc(-c3nc(CSc4ccccc4)c(C)o3)cc2)cc1` gave FLuc modulator -1%.
Screening COc1ccc(C(=O)OCC(=O)Nc2ccc(Cl)cn2)cc1 returned ELG1 genotox 0%, Rab9 promoter act 5%, FLuc modulator -1% and NPC1 promoter act -1%.
N#C/C(=C\c1ccc(Sc2ccccc2)o1)c1nc2ccccc2[nH]1 was read as ELG1 genotox inconclusive, Rab9 promoter act 2.2µM*, FLuc modulator 2.7µM*, SMN2 splice up 11µM* and NPC1 promoter act 2.8µM*.

Assay outcomes from PubChem BioAssay.
